# Hits are enriched below; roughly 3.5% of the tested compounds scored in any of these assays.
# TEAD-YAP block: TEAD-YAP interaction inhibition; AID 1259422; hit rate 1.4% among 640,000; HEK-TIYL cells, TEAD-Gal4/YAP UAS-luciferase luminescence; inhibition, % at 9.12 µM; in the data active = inhibition above about 32%;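 note: 0% = median of test compound wells and 100% = reference inhibitor wells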
# GPR151 activ: human GPR151 activation; PathHunter beta-arrestin GPR151 cells, luminescence; activation, % at 11.2 µM; hit rate 1% among 650,000; AID 1508602; in the data active = activation above about 4.9%;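 note: 0% = median of compound wells and 100% = cells with positive control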
# MITF primary: blocks human microphthalmia-associated transcription factor | O75030 | AlphaScreen MITF homodimerization, bead proximity signal | inhibition, % at 2.6 µM | hit rate 0.91% among 650,000; in the data active = inhibition above about 50%;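 note: 0% = vehicle wells with protein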
# Target sequence (O75030 whole entry, looked up): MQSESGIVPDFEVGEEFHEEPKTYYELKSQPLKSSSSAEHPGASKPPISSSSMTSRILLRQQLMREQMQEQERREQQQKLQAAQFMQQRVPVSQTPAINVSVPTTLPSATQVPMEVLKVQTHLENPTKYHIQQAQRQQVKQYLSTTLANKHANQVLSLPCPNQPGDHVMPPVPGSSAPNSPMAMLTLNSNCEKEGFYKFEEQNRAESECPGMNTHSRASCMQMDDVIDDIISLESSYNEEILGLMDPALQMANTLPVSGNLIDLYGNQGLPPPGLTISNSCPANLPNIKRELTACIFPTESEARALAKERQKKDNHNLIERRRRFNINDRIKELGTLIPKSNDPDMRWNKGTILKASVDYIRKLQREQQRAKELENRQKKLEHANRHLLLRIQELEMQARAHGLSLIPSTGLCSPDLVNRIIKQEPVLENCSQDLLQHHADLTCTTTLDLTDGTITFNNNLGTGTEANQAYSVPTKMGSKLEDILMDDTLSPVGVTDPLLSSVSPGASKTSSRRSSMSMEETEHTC
# FBW7 act: human FBW7 E3 ligase activation, primary screen; Q969H0; AlphaScreen FBW7–phospho-cyclin E peptide binding, activator screen; normalized activity (activation), % at 26.1 µM; hit rate 0.13% among 650,000; in the data active = normalized activity above about 1.9%;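 note: purified mutant Fbw7 with reduced substrate affinity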
# MITF inh conf: human MITF inhibition, confirmation; shares compounds with MITF primary; AlphaScreen MITF homodimerization, biotin/His-MITF beads; hit rate 16% among 4,700; inhibition, % at 2.6 µM;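 active = inhibition above a cutoff derived from the DMSO control wells, cut at about 28% in these data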;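 note: 0% = MITF dimer wells with DMSO only; inhibitors lower the bead chemiluminescence by keeping MITF from dimerizing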
# AlphaScreen DR: counter-screen: compounds optically interfering with AlphaScreen | shares compounds with MITF primary | AlphaScreen optical interference counterscreen, cell-free | IC50, µM | hit rate 6% among 480; call rule not given here
# AlphaScreen intf2: AlphaScreen optical interference, counter-screen; shares compounds with MITF primary; LysRS AlphaScreen counterscreen, signal interference, triplicate; inhibition, % at 2.6 µM; hit rate 7.6% among 4,700; AID 1259376;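 active = inhibition above a cutoff derived from the DMSO control wells, cut at about 30% in these data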
# * hit, by the source's call; . = no result shown.
SMILES,TEAD-YAP block,GPR151 activ,MITF primary,FBW7 act,MITF inh conf,AlphaScreen intf2,others
C=CCc1cc(C)ccc1OCCNCCOC,4,0,53*,0,-1,-4,
CCC1=NN2C(=N)/C(=C/c3cn(CCOc4ccc(C)c(C)c4)c4ccccc34)C(=O)N=C2S1,-3,0,3,0,.,.,
CCOC(=O)c1c(Nc2ccccc2N)cc(C)nc1C,-6,0,68*,0,-3,5,
NC(=O)/C(=C\c1cccc([N+](=O)[O-])c1)NC(=O)c1ccc(Br)cc1,0,-1,53*,0,32*,-1,AlphaScreen DR=>6.5
Cc1cc(OCCN(C)C)ccc1[N+](=O)[O-],-4,-1,40,0,.,.,
O=c1ccn2c(SCc3ccc(Br)cc3)nnc2[nH]1,10,-1,0,0,.,.,
COc1ccc(-c2nnc(SCC(=O)c3ccccc3F)o2)cc1,-21,-1,13,0,.,.,
C=CCOc1c(I)cc(/C=C2\NC(=S)N(CC)C2=O)cc1OC,2,2,7,0,.,.,
O=C(CN(Cc1ccccc1)S(=O)(=O)c1ccc(F)cc1)Nc1cccc([N+](=O)[O-])c1,3,3,13,0,.,.,
Nc1c(C(=O)Nc2ccc(Cl)cc2)nnc2cc(-c3ccc(Cl)cc3)nn12,5,0,82*,0,7,5,
Cc1onc(-c2ccccc2Cl)c1C(=O)Nc1cccc2ccc(-n3ccnc3)nc12,19,3,-2,0,.,.,
C=CCc1cc(C)ccc1OCCCN1CCOCC1,5,4,72*,0,-12,38*,
CCCCNC(=O)CCCCCn1c(=O)[nH]c2cc(OC)c(OC)cc2c1=O,2,0,-9,0,.,.,
COc1cc(OC)cc(C(=O)NCc2nnc(SCC(=O)N3N=C(c4cccs4)CC3c3ccc(F)cc3)n2-c2ccc(F)cc2)c1 (stereo not given),1,0,0,0,.,.,
Cc1cncc2cccc(N3CCN(C(=O)C(N)c4ccc(F)cc4)CC3)c12 (stereo not given),2,1,6,0,.,.,
CC(=O)c1ccc(OCCCN2CCN(C)CC2)cc1,1,0,37,0,.,.,
COCc1cc(C)c(C#N)c(SCC(=O)C23CC4CC(CC(C4)C2)C3)n1,-13,-1,9,1,.,.,
c1ccc(-c2cc3c(NCCCN4CCOCC4)ncnc3s2)cc1,-7,-1,61*,0,-1,-3,
O=C1C2C(C(=O)N1c1ccc(Br)cc1)N1CCCN1C2c1ccc(F)cc1 (stereo not given),8,2,65*,0,5,9,
Cc1cc(C)nc(NS(=O)(=O)c2ccc(NC(=O)Cc3ccc(F)cc3)cc2)n1,-2,0,5,0,.,.,
Cc1ccc(S(=O)(=O)n2nc(C(F)(F)F)c3cnccc32)cc1,4,-1,-12,0,.,.,
NS(=O)(=O)c1ccc(N=Cc2ccc(OC(=O)c3ccccn3)cc2)cc1,-10,-2,55*,0,17,45*,
O=C(c1ccccc1)N1CCC(N2CCN(Cc3ccccc3)CC2)CC1,11,-2,83*,0,5,-2,
CCOC(=O)CCn1c(=O)c2c(nc3n(-c4ccc(C)c(C)c4)c(C)c(C)n23)n(C)c1=O,5,0,13,0,.,.,
O=C(NC1CCCCCC1)c1ccc(N2CCCC2=O)cc1,-22,-3,7,0,.,.,
SMILES,TEAD-YAP block,GPR151 activ,MITF primary,FBW7 act,MITF inh conf,AlphaScreen intf2,others
CCNS(=O)(=O)c1ccc(Cl)c(Cl)c1,4,0,56*,0,-2,5,
CNC(=O)c1nnc(-c2ccccc2)o1,-6,-1,78*,0,-4,-10,
CCc1ccc(CN2CCN(Cc3cc(OC)c(O)c(OC)c3)CC2)cc1,-5,-1,66*,0,51*,7,AlphaScreen DR=>5.8
CC(C)(C)c1nnc(NC(=O)CN2C(=O)C3C4C=CC(C4)C3C2=O)s1 (stereo not given),4,0,68*,0,1,-10,
CC(C)(C)c1ccc(OCC(=O)Nc2ncn[nH]2)c(Br)c1,7,-1,10,1,.,.,
COc1ccc([N+](=O)[O-])cc1N(CC(=O)O)S(C)(=O)=O,2,1,59*,0,0,11,
CC(C)(C)c1cc(Cl)ccc1OCCOCCN1CCOCC1,-12,-1,64*,0,10,1,

# From PubChem BioAssay
